# Measurements as given in the supplement of paper PMC11732987, “Enantioselective OTUD7B fragment discovery through chemoproteomics screening and high-throughput optimisation” (Communications Chemistry, 2025).
# A number with no mark means an inactive call.
# Legend:
# Assay in all cases: log2 ratio of Biotin-Ahx-Ub-VS probe labelling (fragment/DMSO); higher = less target engagement (more negative = stronger competition), active = hit call of the paper (q ≤ 0.05, log2 ratio ≤ -1)
# Settings in all cases: compound concentration: 200 uM; treatment time: 3 h
# [1] = molecular target: T1, OTUD6B (UniProt Q8N6M0)
# T1 sequence (whole entry): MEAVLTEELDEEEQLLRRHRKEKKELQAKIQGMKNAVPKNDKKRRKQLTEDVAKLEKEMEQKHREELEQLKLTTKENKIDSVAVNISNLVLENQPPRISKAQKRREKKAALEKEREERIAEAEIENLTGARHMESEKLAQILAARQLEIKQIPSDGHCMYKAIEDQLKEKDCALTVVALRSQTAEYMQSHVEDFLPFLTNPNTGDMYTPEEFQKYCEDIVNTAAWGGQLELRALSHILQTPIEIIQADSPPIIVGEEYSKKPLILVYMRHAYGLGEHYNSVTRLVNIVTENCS
# Method in brief: (§1)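 Lysate from HEK293T cells, 495 µg per sample in Tris/CHAPS/IGEPAL buffer with protease inhibitors, was treated for 3 h in triplicate with fragment at 200 µM or vehicle. Biotin-Ahx-Ub-VS was next added at 0.5 µM final for 1 h. The labelled DUBs were enriched with NeutrAvidin, digested with LysC and trypsin, and run by diaPASEF LC-MS/MS, with values given as average log2 fragment/vehicle ratios by unpaired t-test on global-median-normalised Spectronaut quantities of proteins with ≥2 unique peptides.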
# [2] = molecular target: T2, OTUD7B (UniProt Q6GQQ9)
# T2 sequence (whole entry): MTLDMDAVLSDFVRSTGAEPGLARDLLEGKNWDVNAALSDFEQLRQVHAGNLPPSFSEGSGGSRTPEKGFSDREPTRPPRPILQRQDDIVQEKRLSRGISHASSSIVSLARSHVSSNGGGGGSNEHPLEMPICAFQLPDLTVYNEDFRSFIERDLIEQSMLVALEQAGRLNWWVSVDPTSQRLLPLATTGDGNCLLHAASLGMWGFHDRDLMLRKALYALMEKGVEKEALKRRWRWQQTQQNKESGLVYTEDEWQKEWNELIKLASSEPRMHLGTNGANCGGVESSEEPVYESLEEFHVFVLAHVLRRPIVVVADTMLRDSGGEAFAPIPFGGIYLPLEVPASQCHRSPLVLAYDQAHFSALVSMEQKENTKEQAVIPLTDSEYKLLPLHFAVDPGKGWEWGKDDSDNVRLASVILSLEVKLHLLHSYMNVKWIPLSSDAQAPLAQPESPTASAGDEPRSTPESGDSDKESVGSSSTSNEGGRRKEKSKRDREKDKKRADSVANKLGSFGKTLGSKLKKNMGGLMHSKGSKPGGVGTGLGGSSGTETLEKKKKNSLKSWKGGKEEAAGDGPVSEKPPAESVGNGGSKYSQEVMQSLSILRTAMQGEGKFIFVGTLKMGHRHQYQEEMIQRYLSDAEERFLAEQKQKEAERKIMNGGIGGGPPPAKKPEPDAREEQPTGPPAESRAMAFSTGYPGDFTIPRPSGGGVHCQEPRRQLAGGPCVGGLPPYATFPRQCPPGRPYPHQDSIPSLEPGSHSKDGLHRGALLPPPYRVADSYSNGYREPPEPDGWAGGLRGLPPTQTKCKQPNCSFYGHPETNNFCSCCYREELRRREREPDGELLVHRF
# Method in brief: as §1
# [3] = molecular target: PRPF8 (UniProt Q6P2Q9)
# Method in brief: as §1
# [4] = molecular target: T3, PSMD7 (UniProt P51665)
# T3 sequence (whole entry): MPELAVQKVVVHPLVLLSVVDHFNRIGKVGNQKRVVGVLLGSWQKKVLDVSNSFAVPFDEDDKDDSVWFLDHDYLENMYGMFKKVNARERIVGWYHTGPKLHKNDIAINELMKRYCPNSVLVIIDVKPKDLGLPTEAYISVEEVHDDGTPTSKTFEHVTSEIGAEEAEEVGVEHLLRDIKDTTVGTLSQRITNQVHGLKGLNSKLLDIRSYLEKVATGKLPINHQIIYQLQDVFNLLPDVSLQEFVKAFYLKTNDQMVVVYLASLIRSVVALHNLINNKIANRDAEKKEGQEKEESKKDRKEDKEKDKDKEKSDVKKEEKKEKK
# Method in brief: as §1
# [5] = molecular target: UCHL1 (UniProt P09936)
# Method in brief: as §1
# [6] = molecular target: T4, UCHL3 (UniProt P15374)
# T4 sequence (whole entry): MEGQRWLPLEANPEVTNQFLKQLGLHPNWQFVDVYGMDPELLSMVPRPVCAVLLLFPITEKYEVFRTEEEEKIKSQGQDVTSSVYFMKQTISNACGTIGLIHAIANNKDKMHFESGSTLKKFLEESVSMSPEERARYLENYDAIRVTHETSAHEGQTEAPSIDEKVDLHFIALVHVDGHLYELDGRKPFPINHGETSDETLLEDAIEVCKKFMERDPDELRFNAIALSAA
# Method in brief: as §1
# [7] = molecular target: T5, UCHL5 (UniProt Q9Y5K5)
# T5 sequence (whole entry): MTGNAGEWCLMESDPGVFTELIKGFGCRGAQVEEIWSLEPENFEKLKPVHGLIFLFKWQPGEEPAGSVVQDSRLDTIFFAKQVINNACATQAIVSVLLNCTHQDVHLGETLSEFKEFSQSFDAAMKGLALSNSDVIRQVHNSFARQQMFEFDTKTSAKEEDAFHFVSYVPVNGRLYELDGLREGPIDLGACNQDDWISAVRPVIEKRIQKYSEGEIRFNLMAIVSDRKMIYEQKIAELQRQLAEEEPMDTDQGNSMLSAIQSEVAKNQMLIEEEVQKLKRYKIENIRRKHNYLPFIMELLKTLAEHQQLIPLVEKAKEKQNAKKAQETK
# Method in brief: as §1
# [8] = molecular target: USP10 (UniProt Q14694)
# Method in brief: as §1
# [9] = molecular target: T6, USP15 (UniProt Q9Y4E8)
# T6 sequence (whole entry): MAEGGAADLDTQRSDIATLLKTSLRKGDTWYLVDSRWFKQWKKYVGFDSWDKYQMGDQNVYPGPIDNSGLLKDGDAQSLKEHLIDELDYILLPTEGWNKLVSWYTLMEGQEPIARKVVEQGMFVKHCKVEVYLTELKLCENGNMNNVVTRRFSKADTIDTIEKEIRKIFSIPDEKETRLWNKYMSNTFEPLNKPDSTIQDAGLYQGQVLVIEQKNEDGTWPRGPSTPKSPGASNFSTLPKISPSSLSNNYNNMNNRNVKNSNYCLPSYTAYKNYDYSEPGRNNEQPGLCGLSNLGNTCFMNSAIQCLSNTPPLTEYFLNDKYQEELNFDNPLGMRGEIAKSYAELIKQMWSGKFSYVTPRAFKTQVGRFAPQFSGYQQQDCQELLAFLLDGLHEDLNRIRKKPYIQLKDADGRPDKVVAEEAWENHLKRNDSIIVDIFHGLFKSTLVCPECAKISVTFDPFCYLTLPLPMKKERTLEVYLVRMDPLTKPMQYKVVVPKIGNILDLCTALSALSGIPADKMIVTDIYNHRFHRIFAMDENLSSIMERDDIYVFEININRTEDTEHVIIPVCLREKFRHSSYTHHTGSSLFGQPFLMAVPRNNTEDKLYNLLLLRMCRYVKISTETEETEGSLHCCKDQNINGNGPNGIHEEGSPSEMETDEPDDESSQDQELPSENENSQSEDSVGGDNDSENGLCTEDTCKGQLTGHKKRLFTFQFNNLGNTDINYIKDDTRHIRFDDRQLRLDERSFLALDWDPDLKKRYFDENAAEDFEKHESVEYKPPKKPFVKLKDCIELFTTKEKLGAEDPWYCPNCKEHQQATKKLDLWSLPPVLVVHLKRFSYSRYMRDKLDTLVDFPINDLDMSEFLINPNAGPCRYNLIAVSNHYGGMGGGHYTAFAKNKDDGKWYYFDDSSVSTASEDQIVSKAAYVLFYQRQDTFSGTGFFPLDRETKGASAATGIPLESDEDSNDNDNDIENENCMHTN
# Method in brief: as §1
# [10] = molecular target: USP16 (UniProt Q9Y5T5)
# Method in brief: as §1
# Sequence of USP16 (Q9Y5T5 whole entry, looked up): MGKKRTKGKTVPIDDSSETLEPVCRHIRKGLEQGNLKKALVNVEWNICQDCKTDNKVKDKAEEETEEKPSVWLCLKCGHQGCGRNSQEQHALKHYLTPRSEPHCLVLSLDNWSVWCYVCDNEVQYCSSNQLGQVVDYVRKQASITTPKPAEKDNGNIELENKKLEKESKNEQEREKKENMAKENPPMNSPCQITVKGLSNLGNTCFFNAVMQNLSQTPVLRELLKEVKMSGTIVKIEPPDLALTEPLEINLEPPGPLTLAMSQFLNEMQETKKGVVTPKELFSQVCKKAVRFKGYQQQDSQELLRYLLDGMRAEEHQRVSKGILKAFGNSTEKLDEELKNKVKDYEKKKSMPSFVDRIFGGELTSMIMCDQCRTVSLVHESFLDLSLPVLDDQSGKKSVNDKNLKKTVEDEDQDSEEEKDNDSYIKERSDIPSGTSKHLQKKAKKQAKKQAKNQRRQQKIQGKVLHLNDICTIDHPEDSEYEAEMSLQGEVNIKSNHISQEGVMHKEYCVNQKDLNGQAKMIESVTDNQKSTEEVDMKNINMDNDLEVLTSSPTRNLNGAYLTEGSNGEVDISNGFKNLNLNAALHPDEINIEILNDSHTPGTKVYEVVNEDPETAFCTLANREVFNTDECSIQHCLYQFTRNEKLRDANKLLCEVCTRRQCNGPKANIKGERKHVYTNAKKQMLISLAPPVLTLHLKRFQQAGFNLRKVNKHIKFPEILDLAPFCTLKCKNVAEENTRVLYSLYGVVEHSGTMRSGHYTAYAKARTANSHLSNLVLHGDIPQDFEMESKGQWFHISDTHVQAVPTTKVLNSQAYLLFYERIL
# Sequence of USP10 (Q14694 whole entry): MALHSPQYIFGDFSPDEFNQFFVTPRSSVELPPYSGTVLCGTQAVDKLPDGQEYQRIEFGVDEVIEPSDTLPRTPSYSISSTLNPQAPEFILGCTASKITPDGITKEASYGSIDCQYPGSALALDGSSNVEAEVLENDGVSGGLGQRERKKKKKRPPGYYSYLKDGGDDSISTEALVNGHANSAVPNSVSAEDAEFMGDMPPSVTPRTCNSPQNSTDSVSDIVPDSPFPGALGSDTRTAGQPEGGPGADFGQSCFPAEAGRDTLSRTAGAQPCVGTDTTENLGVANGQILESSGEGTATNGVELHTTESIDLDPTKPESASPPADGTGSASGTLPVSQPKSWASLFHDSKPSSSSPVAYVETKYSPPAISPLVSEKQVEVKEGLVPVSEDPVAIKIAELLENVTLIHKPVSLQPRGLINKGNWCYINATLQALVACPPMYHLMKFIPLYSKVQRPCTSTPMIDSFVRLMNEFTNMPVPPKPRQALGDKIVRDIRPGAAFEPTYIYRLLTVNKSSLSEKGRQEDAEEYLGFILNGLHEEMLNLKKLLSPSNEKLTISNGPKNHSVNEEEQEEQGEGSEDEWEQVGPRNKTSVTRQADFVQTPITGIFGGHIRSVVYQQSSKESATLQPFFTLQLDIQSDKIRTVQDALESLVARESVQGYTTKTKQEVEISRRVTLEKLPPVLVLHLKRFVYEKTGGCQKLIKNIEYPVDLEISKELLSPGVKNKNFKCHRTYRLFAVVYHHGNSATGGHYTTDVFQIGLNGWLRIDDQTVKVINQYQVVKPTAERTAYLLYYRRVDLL
# Sequence of UCHL1 (P09936 whole entry, looked up): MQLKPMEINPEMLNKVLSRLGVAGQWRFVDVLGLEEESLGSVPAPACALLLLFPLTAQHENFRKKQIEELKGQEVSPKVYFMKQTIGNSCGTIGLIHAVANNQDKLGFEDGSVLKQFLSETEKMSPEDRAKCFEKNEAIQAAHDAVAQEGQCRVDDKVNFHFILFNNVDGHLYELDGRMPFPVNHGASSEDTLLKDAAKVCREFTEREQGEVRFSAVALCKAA
compound,measurement,setting,value
CC1Cc2ccccc2N1C(=O)CCl (stereo not given),log2 ratio of Biotin-Ahx-Ub-VS probe labelling,[1],-0.391
same,log2 ratio of Biotin-Ahx-Ub-VS probe labelling,[2],-0.238
same,log2 ratio of Biotin-Ahx-Ub-VS probe labelling,[3],-0.117
same,log2 ratio of Biotin-Ahx-Ub-VS probe labelling,[4],-0.328
same,log2 ratio of Biotin-Ahx-Ub-VS probe labelling,[5],-1.4 (active)
same,log2 ratio of Biotin-Ahx-Ub-VS probe labelling,[6],0.164
same,log2 ratio of Biotin-Ahx-Ub-VS probe labelling,[7],-0.572
same,log2 ratio of Biotin-Ahx-Ub-VS probe labelling,[8],-0.242
same,log2 ratio of Biotin-Ahx-Ub-VS probe labelling,[9],-0.382
same,log2 ratio of Biotin-Ahx-Ub-VS probe labelling,[10],0.0877
